Data on 38 compounds can be found in ChEMBL document CHEMBL3433997, “St. Jude Leishmania screening dataset” (2016).

What all share (format): functional
Test [1] addresses Solute carrier family 2, facilitated glucose transporter member 1 (Homo sapiens) (UniProt P11166). Put plainly: ST_JUDE_LEISH: Cytotoxicity at 2uM final concentration against transgenic Leishmania Mexicana promastigotes LmGLUT1 that are glucose transport deficient and complemented with the human glucose transporter GLUT1. Activity is measured by DNA content using SYBR green in vitro.

Test [2] concerns the target Hexose transporter 1 (Plasmodium falciparum) (UniProt O97467). As to the kind of experiment: ST_JUDE_LEISH: Cytotoxicity at 2uM final concentration against transgenic Leishmania Mexicana promastigotes LmPfHT that are glucose transport deficient and complemented with the Plasmodium falciparum hexose transporter. Activity is measured by DNA content using SYBR green in vitro.

The target of test [3] is Glucose transporter (Leishmania mexicana) (UniProt O61059). Put plainly: ST_JUDE_LEISH: Cytotoxicity at 2uM final concentration against transgenic Leishmania Mexicana promastigotes LmGT2 that are glucose transport deficient and complemented with the L. Mexicana glucose transporter 2. Activity is measured by DNA content using SYBR green in vitro.

Solute carrier family 2, facilitated glucose transporter member 1 (Homo sapiens), sequence (P11166 whole entry): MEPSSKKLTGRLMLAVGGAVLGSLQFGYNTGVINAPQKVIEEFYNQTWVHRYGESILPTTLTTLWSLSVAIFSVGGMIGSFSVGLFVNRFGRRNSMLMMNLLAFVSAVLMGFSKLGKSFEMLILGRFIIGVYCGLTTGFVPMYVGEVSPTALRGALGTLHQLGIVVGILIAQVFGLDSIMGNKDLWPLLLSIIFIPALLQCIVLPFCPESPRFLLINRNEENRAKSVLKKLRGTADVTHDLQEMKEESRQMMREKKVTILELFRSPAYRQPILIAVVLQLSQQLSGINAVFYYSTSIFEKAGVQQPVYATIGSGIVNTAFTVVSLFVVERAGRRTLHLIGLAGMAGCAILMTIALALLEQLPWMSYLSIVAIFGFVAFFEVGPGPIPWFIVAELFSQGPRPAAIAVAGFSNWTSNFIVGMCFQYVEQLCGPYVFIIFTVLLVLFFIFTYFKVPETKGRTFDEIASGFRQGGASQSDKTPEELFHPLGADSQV

As for `N[C@@H](Cc1ccc(O)cc1)C(=O)NC(c1ccccc1)c1c(O)ccc2ccccc12` (some centres undefined), the inhibition was -0.12% in test [1], -0.91% in test [2] and -0.99% in test [3].
Taken in the same sequence, the figures for `COc1c(C=NNc2nc(=Nc3ccccc3)[nH]c(=Nc3ccccc3)[nH]2)ccc(Br)c1O` were 11.3%, 11.7% and 9.27%.
In the case of `O=C(Nc1nc2cc(S(=O)(=O)NCc3ccc(Cl)c(Cl)c3)ccc2n1CCCn1ccnc1)c1ccc(Cl)cc1`, the results for the inhibition in test [1], in test [2] and in test [3] were 6.51%, 4.45% and 4.53%, respectively.
For `N#Cc1cccc(Nc2cc(C(F)(F)F)nc(Nc3ccccc3)n2)c1`, in that order: 15.4%, 11.3% and 6.45%.
Taken in the same sequence, the figures for `C=C[C@]1(C)C[C@@H](OC(=O)NC(=O)CCCS(=O)(=O)c2nnc(C)s2)[C@]2(C)[C@H](C)CC[C@]3(CCC(=O)[C@H]32)[C@@H](C)[C@@H]1O` were 11.1%, 11.3% and 6.8%.
For `Cc1cc(=NN=Cc2ccccc2)c2cc(C(F)(F)F)ccc2[nH]1`, in that order: 8.02%, 8.87% and 6.17%.
`Cc1noc(-c2cccs2)c1C(=O)NCCc1cccc(Cl)c1`: the inhibition is 5.34% in test [1], 5.32% in test [2] and 2.4% in test [3].
Taken in the same sequence, the figures for `Cc1ccc(Nc2ccnc(Nc3ccc(F)c(Cl)c3)n2)cc1O` were 6.74%, 10.4% and 2.04%.
Consider `CCCCc1ccc(C(=O)Nc2ccc3nc(N4CCN(C)CC4)cc(C)c3c2)cc1`, for which the inhibition came out at 2.19% in test [1], 3.48% in test [2] and 3.48% in test [3].
For `CCCCCCCN(CCCCCCC)CCNc1cc(C)nc2ccccc12`, the inhibition in test [1] was 6.37%; in test [2], 5.18%; in test [3], 4.49%.
Taken in the same sequence, the figures for `CCc1cccc2c(C#N)cn(CC(=O)NCCc3ccccc3)c12` were 6.99%, 9.88% and 9.25%.
For `COc1ccc2ccccc2c1C=NN=c1cc(C)[nH]c2c(C)cccc12`, in that order: 1.52%, 1.8% and 3.6%.
For the compound `Cc1cc(OCC2CCCO2)c2cc(NC(=O)C(=O)Nc3ccc4nc(C)cc(OCC5CCCO5)c4c3)ccc2n1` (centres undefined), the inhibition in test [1] is 3.87%; in test [2], 3.62%; in test [3] it was 3.37%.
For `O=C(NCc1cccc(F)c1)Nc1cccc(-c2ccc(-c3nc4cc(F)ccc4[nH]3)cc2)c1`, in that order: 2.2%, 3.53% and 6.86%.
For `COc1cccc(-c2ccc(NC(=O)C3CCCN(Cc4cccc(OC)c4O)C3)cc2)c1` (centres undefined), in that order: 3.21%, 2.29% and -0.64%.
Taken in the same sequence, the figures for `CCCCc1ccc(-c2ccc(-c3c(C)[nH]c(C)c(Br)c3=O)cn2)cc1` were 2.88%, 3.53% and 1.52%.
As for `O=C(NC1CC1)c1cnc(N2CCC(OCc3ccccc3)CC2)c(Cl)c1`, the figures for the inhibition in test [1], in test [2] and in test [3] were 1.59%, 3.18% and -1.03%, respectively.
For `CCCNCCc1ccc(NS(=O)(=O)c2cccc(-c3ccc(Cl)cc3)c2)cc1`, in that order: 1.93%, 0.61% and 1.01%.
Taken in the same sequence, the figures for `COc1ccc(-c2nc(-c3ccc([N+](=O)[O-])cc3)no2)cc1OC` were 1.91%, 2.39% and 1.76%.
For `COc1ccc(C2c3ccccc3-c3nc(N)nc(N)c3C2C)cc1` (centres undefined), the inhibition amounted to 3.13% in test [1], 3.19% in test [2] and 0.31% in test [3].
Taken in the same sequence, the figures for `CC(C)[C@H](NC(=O)c1ccc(O)c(-c2ccc(Cl)c(Cl)c2)c1)C(=O)NCCN1CCCC1` were -0.22%, -0.09% and 0.36%.
For `CCCC1N=C(N)N=C(N)N1c1cccc(C(F)(F)F)c1` (centres undefined), in that order: 0.83%, 0.06% and 0.06%.
Taken in the same sequence, the figures for `O=C(CN1CCN(C(=O)c2ccco2)CC1)Nc1ccc(Br)cc1Cl` were -3.24%, -1.31% and -0.59%.
Take `COc1cc(CN2CCC(CO)(Cc3cccc(C(F)(F)F)c3)CC2)c(Cl)cc1O`: the inhibition is 0.06% in test [1], -1.69% in test [2] and -0.81% in test [3].
Consider `Cc1cc(Nc2ccncc2)n2nc(C)c(-c3ccccc3Cl)c2n1`, for which the inhibition in test [1] worked out at 2.97%; in test [2], 1.58%; in test [3], 6.28%.
For `Cc1cc2ncn(-c3nccc(NCc4cccnc4)n3)c2cc1C`, in that order: 4.32%, 4.68% and 2.17%.
As for `COc1ccc(-c2nc3ccc(C)nc3nc2-c2ccc(OC)cc2)cc1`, the inhibition is 5.17% in test [1], 3.91% in test [2] and 3.89% in test [3].
For `CC1Cc2ccccc2N1CC(=O)Nc1cc(C(F)(F)F)ccc1-n1cncn1` (centres undefined), in that order: 1.94%, 2.01% and -1.95%.
With `Clc1ccc(Sc2cncnc2N2CCOCC2)cc1`, the inhibition in test [1] was 3.31%; in test [2], 1.01%; in test [3] it was -0.01%.
In the case of `CC=Cc1cc(Cc2c[nH]c(=N)[nH]c2=N)cc(CCC)c1OC`, the figures for the inhibition in test [1], in test [2] and in test [3] were 10.8%, 8.99% and 4.71%, respectively.
Taken in the same sequence, the figures for `COCCNCc1cccc(-c2cccc(CNC3CCN(Cc4ccccc4)CC3)c2)c1` were 2.73%, 2.84% and 2.88%.
For `CCOc1ccc2c(=NN=Cc3cc(OC)c(OC)cc3OC)cc(C)[nH]c2c1`, in that order: 3.1%, 2.65% and -1.87%.
Taken in the same sequence, the figures for `O=C(N[C@@H](CC1CCCCC1)C(=O)NCCN1CCCCC1)c1ccc(O)c(-c2cccc(C(F)(F)F)c2)c1` were 2.41%, 3.95% and -0.49%.
As for `O=C(Nc1cccc(Cl)c1)c1cc2ccccc2cc1O`, the figures for the inhibition in test [1], in test [2] and in test [3] were 2.74%, 3.05% and 2.04%, respectively.
For `CCN(CC)CCN(Cc1ccc(-c2ccc(C(F)(F)F)cc2)cc1)C(=O)Cn1c(CCc2cccc(F)c2F)nc(=O)c2ccc(F)cc21`, in that order: 2.25%, 1.35% and 2.49%.
Regarding `O=C(c1ccc(Cl)cc1)N1CCCC(C(=O)N(Cc2nnc(-c3ccccc3Cl)o2)C2CC2)C1` (centres undefined), the inhibition was 0.11% in test [1], 1.56% in test [2] and -0.04% in test [3].
For `Nc1c2c(nc3ccccc13)C(=Cc1ccc(O)cc1)CCC2`, in that order: 5.91%, 8.35% and 2.9%.
Taken in the same sequence, the figures for `CC(C)C(=O)Nc1c(F)cc(F)cc1CCc1ccc(O)cc1` were 7.29%, 8.12% and 5.01%.

The term inhibition denotes the relative decrease from the control value, in per cent.
